Laboratory results taken from ChEMBL document CHEMBL3988442, “University of Dundee, Small-Polar-MMV Screening Library” (2021).
Out of some 48,000 compounds screened, about 13,000 (27%) showed an effect of 50% or more. The list shows a part of the results.

system: Wolbachia pipientis; assay: Anti-Wolbachia Cell-Based Screen; type: functional; parameters: scale not given: in the data most compounds retested in dose-response had high values; settings: 5 µM

| Structure (SMILES) | Percent Effect [%] |
| --- | --- |
| O=c1cc(-c2ccncc2)nc(-c2ccc(CN3CC[C@H](O)C3)cc2)[nH]1 | 9.166 |
| OC[C@@H]1CCCN1Cc1cn(C2CCN(C3CCCC3)CC2)nn1 | -5.2 |
| CCN1CCN(CCNC(=O)c2sc(C)nc2C)CC1 | 76.69 |
| COC(CNC(=O)c1cn(C)nn1)c1ccccc1C (stereo not drawn) | -14.48 |
| CCN(Cc1cc(Br)ccc1F)C(=O)C(C)NC(N)=O (stereo not drawn) | -3.713 |
| O=C(c1ccsc1)N1CCCC(c2cc(C(F)(F)F)[nH]n2)C1 (stereo not drawn) | 0.1242 |
| CCCN(CCC)CCNc1c(-c2ccccc2)c(=O)c1=O | 97.32 |
| CC1(Cc2ccccn2)NCCc2[nH]cnc21 (stereo not drawn) | 15.49 |
| Cc1n[nH]cc1CNC1CCN(c2ccccc2)CC1.Cl | -14.69 |
| Fc1cccc2ncnc(NCC3(N4CCOCC4)CCSC3)c12 (stereo not drawn) | -8.869 |
| CS(=O)(=O)c1ccc(NC(=O)CSc2ccc3c(c2)CCC3)cc1 | 1.625 |
| COC(=O)[C@@H]1Cc2ncn(C)c2CN1S(=O)(=O)Cc1ccccc1 | -8.847 |
| CC(C)(CNc1cn[nH]c(=O)c1Cl)c1ccc2c(c1)OCCO2 | 14.36 |
| COc1ccc(C(=O)N2CCCC(n3cncn3)C2)nn1 (stereo not drawn) | 89.87 |
| COCCN1CCN(Cc2c(C3CCNCC3)[nH]c3ncccc23)CC1.Cl | 66.52 |
| Cl.Cl.OC(CN1CCN(Cc2cccc(F)c2)CC1)C1CC1 (stereo not drawn) | -1.915 |
| O[C@H]1[C@H](n2cc(-c3ccccc3)nn2)c2ccccc2C12CCNCC2 | -3.237 |
| O=C(CCc1ccccc1)N1CCCCC1C1OCCO1 (stereo not drawn) | -4.281 |
| COc1ccc(NC(=O)CSc2nc(C)c(C)c(C)c2C#N)cn1 | 14.78 |
| COCCN1CC[C@H]2CN(c3cc(OC)ncn3)C[C@@H]2C1=O.O=C(O)C(F)(F)F | -11.01 |
| CC(Cn1cccn1)NC(=O)NCc1ccccn1 (stereo not drawn) | -2.779 |
| COc1nn(C)cc1C(=O)N1CCC(c2nnc(-c3ccsc3)o2)CC1 | 120.9 |

| Structure (SMILES) | Percent Effect [%] |
| --- | --- |
| O=C(NCCn1cccc1)C(c1cccnc1)N1CCCC1 (stereo not drawn) | 4.567 |
| Cc1nc(C)c(CC(=O)Nc2ncc(C)s2)c(=O)[nH]1 | -6.358 |
| CCCc1nc(C)cc(N2CCC3(CCC(=O)N(CCCO)C3)CC2)n1 | 11.58 |
| C[C@@H]1CN(Cc2ccccc2F)CC(C(N)=O)O1 (stereo partly drawn) | 1.23 |
| OCc1ccc(CN2CCC(n3cc(-c4ccc(F)cc4)nn3)CC2)o1 | -0.1205 |
| CCOCCCC(=O)NCc1ccc(N2CCCCC2)cc1 | 1.636 |
| O=C(Cc1ccccn1)N1CCc2nc(-c3cnccn3)nc(O)c2C1 | -13.11 |
| O=C(c1cccnc1SCc1ccccc1)N1CCOCC1 | 174.3 |
| COc1ccccc1CNC(=O)N1CCCC(NS(C)(=O)=O)C1 (stereo not drawn) | 10.46 |
| Cc1cnn(CC(=O)Nc2cc(-n3nnnc3C3CC3)ccc2F)c1 | -3.572 |
| CC(C)c1cnc(CN(C)C2CCN(CCc3ccccn3)C2)o1 (stereo not drawn) | -3.925 |
| Cc1cnc(-c2nc(C3CCCN(Cc4ccccc4C)C3)no2)cn1.Cl (stereo not drawn) | 93.62 |
| C/C=C(\C)CN1C[C@H](NC(=O)c2cnc(O)cn2)C[C@H]1C(=O)NCC | -10.14 |
| O=C(O)C(F)(F)F.c1cnc(N2CCO[C@H]3CN(Cc4csnn4)C[C@H]32)cn1 | 6.84 |
| CCn1cc(C(=O)N2CCCC(c3[nH]ncc3S(C)(=O)=O)C2)cn1 (stereo not drawn) | -1.066 |
| Cc1ccc(NC2CCN(C(=O)CCCc3ccccn3)CC2)cc1 | 28.87 |
| CCN(CC)C(=O)Nc1ccc(C(=O)N(C)C)c(C)c1 | -2.57 |
| CC(=O)c1cccc(NC(=O)CCn2nc(-c3cccs3)oc2=O)c1 | 94.26 |
| Cc1nc(CNCC2Cn3nncc3CO2)cs1.O=C(O)C(F)(F)F (stereo not drawn) | 95.04 |
| CN(C)c1ccnc(-c2ccnc3c2ccn3C)n1 | -3.285 |
| CC(Cn1cccn1)NC(=O)Nc1ccc(N(C)C)nc1 (stereo not drawn) | 1.644 |
| Cc1ccc(F)c(C(=O)N2CCN(S(C)(=O)=O)[C@@H](C)C2)c1 | 7.436 |

| Structure (SMILES) | Percent Effect [%] |
| --- | --- |
| CCOC(=O)C1(Cc2ccccc2)CCCN(Cc2nccn2CC)C1 (stereo not drawn) | 6.244 |
| C=C(C)COc1cccc(CNC(CC(C)C)c2ncnn2C)c1 (stereo not drawn) | -17.42 |
| C[S+]([O-])c1nncn1CC(=O)c1ccc2c(c1)CCO2 (stereo not drawn) | -1.094 |
| CC(C)(C)n1cc(C#N)cc1NC(=O)CCNC(=O)c1ccco1 | -15.76 |
| O=C1CN(S(=O)(=O)c2ccc(F)cc2)CC(O)CN1CC1CC1 (stereo not drawn) | 106.3 |
| CC(C)(C)c1cn(C2CCN(C(=O)c3cnccn3)CC2)nn1 | -4.102 |
| CCCc1cc(C(=O)N(CC)Cc2ccncc2)[nH]n1 | -8.767 |
| Cc1nccn1C1CCCN(C(=O)c2ccc3c(c2)CCC3)C1 (stereo not drawn) | 108.9 |
| COCCNC(=O)[C@H]1C[C@@H]2CCN(c3nncs3)C[C@H]2O1.O=C(O)C(F)(F)F | -6.597 |
| CCc1nc(CNC(=O)Nc2nc(COC)cs2)cs1 | -11.4 |
| Cc1cn(Cc2ccc(F)c(F)c2)nc1N | 106.9 |
| CC(C)[C@H]1COC(=O)N1Cc1nnc(-c2ccccc2)o1 | -6.799 |
| CCNC(=O)C1CCN(Cn2nc(-c3ccc(F)cc3)oc2=O)CC1 | 109.5 |
| O=C1CCCN1Cc1nnc2n1CCCN(C(=O)c1ccco1)C2 | 122.9 |
| COc1ccc2cc(C3CN(C(=O)CN4CCCC4)CCO3)ccc2c1 (stereo not drawn) | 0.8606 |
| CN(CC1(O)CCCN(Cc2cccc(F)c2F)C1=O)C1CCCCC1 (stereo not drawn) | 6.301 |
| CCc1nccn1CCC(=O)N1CCN(c2ccccc2C)CC1C (stereo not drawn) | 0.5766 |
| Cc1nc(CN(C)C2CCN(CCc3ccc4c(c3)CCO4)C2)no1 (stereo not drawn) | 131.2 |
| O=C(NCCN1CCOCC1)c1cc(COc2ccccc2F)[nH]n1 | -10.47 |
| CSCC1CCN(C(=O)c2ccccc2NCc2cccnc2)C1 (stereo not drawn) | 46.56 |
| CCc1c(C)sc(NC(=O)CN2CCN(CC)CC2)c1C(=O)OC | -10.89 |
| Cc1cc(N2CCCC(c3nccnc3N(C)C)C2)ncn1 (stereo not drawn) | 90.88 |

| Structure (SMILES) | Percent Effect [%] |
| --- | --- |
| COc1ccc2c(c1)C(C(=O)N(C)CCc1cnn(C)c1)CC(=O)N2 (stereo not drawn) | 2.797 |
| OCC1CCCN1c1cc(N2CCN(c3ccccn3)CC2)ncn1 (stereo not drawn) | 2.004 |
| CCNC(=O)N1CCN(c2nc3ccccc3n2C)CC1 | 113.5 |
| COc1ccc(C(=O)N(Cc2cnn(C)c2)C(C)C)cc1OC(F)F | 110.3 |
| O=C(CC1CCCC1)N1CCCC(c2n[nH]c3nccnc23)C1 (stereo not drawn) | -9.091 |
| CCOc1ccc(C(=O)NC2CC2)cc1C | -6.669 |
| CCOc1ccc(C(=O)N(Cc2cnn(C)c2)C(C)C)cc1 | -5.805 |
| O=S(=O)(Nc1cnn(C2CCOCC2)c1)c1c(F)cccc1F | -13.72 |
| COc1ccc(-c2n[nH]c(C)c2CC(=O)NCC2CCOCC2)cc1 | 94.98 |
| CN1N=C(C(=O)N2CCN(c3ncccc3Cl)CC2)CCC1=O | -3.997 |
| O=C(NCc1ccccc1)N1CCC2(CC(=O)N(c3ccsc3)C2)C1 (stereo not drawn) | -8.501 |
| O=C1N(Cc2cccc(F)c2F)CCCC1(O)CN1CCCOCC1 (stereo not drawn) | -6.352 |
| COc1cc(N2CCC3(CCCN(Cc4ccccn4)C3)C2)ncn1.O=C(O)C(F)(F)F (stereo not drawn) | 109.9 |
| CCc1ccsc1C(=O)N1CCCN(Cc2cscn2)CC1 | 140.3 |
| CS(=O)(=O)N1C[C@@H]2CC[C@H](C1)N(Cc1ccc3nsnc3c1)C2 | 5.437 |
| CCOC(=O)C1(CCOC)CCCN(Cc2nccn2CC)C1 (stereo not drawn) | -2.653 |
| COc1cccc2c1OCCCN(Cc1ncccc1C(=O)O)C2 | 13.59 |
| CCN1C(=O)CCCC12CCCN(C(=O)c1ccoc1)C2 (stereo not drawn) | -0.6496 |
| CC(C)(C)n1ncc2c(=O)n(CC(=O)NCc3ccccc3Cl)cnc21 | 3.164 |
| CC(C#N)CSc1ccccc1NCC(=O)NC(C1CC1)C1CC1 (stereo not drawn) | -11.19 |
| C[C@@H]1CN(C(=O)CCN2CCCC2)CC[C@@]1(O)C1CCC1 | -5.805 |
| CC(C)(C)c1cn2nc(N3CCCC3Cn3cccn3)sc2n1 (stereo not drawn) | 7.986 |

| Structure (SMILES) | Percent Effect [%] |
| --- | --- |
| OCC(O)CN(CCN1CCOCC1)Cc1ccco1 (stereo not drawn) | 99.07 |
| CCn1nc2c(cc1=O)CN(Cc1nc(-c3ccoc3)no1)CC2 | -3.016 |
| CNC(=O)CCNC(=O)c1ccccc1N1CCOCC1 | -6.711 |
| CSCCC(=O)N1CCN(CC(C)O)CC1 (stereo not drawn) | -18.5 |
| CC(C)(C)c1ncc(C(=O)NCCNC(=O)Cc2ccccc2)s1 | 94.92 |
| COc1ccc(C(=O)N2C[C@@H](NC(=O)N(C)C)[C@H](C(C)C)C2)c(OC)n1 | 83.06 |
| CCc1nccn1C1CCCN(C(=O)Cc2n[nH]c3ccccc23)C1 (stereo not drawn) | -2.139 |
| COc1cccc2c1OCC(NCCCOc1cccnc1)C2 (stereo not drawn) | 86.98 |
| Cc1[nH]ncc1CCCNC(=O)N1CCC(C(N)=O)CC1 | -4.643 |
| C=C(C)CNC(=O)C1CCC(=O)N(C2CCCC2)C1 (stereo not drawn) | 15.65 |
| Cc1cc(CN2CCC(C3CCN(Cc4cccnc4)CC3)C2)[nH]n1 (stereo not drawn) | -58.7 |
| COCCN1Cc2ccccc2C2(CCN(C(=O)c3ccno3)CC2)C1 | 106.5 |
| COCC(c1ccccn1)N(C)C(=O)c1cc(-c2ccc(O)cc2)n[nH]1 (stereo not drawn) | -10.51 |
| CC(C)c1noc(CN2CCCC2c2noc(C(C)C)n2)n1 (stereo not drawn) | 108.9 |
| O=C(c1nc(Cc2c[nH]c3ccccc23)no1)N1CCOCC1 | 109.7 |
| Cc1nc2c(c(NCc3cnc4c(c3)CCC4)n1)CNC2 | 90.56 |
| Cc1c(NCCCOc2cccc(C#N)c2)cccc1C(N)=O | -5.343 |
| COc1cc(NCc2ncc[nH]2)ccc1Br | 2.622 |
| O=C(c1ccc(-c2nc[nH]n2)cc1)N1CC[C@H](CO)[C@@H](O)C1 | 11.14 |
| Cc1[nH]nc(CCC(=O)NCC2COc3ccccc3C2)c1C (stereo not drawn) | -76.22 |
